The list is not random: actives were taken first. Their share in the collection is about 3.7%.
PTHR1 agonist = activates the human parathyroid hormone receptor PTHR1. Q03431. HEK293 GP2 PTHR1 cells, GloSensor cAMP luminescence, 1 h. Potency, µM (series often up to 115 µM), for inactives: top-dose activation, most hits filed as activators. 410,000 compounds, 0.075% hits. AID 743266; also: potency is read from the fitted curve at half-maximal effect; nearly all actives have a fitted effect of over 55% in size
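HEK-293-derived GP2 cells expressing PTHR1 and a GloSensor cAMP reporter, 3,000/well, plated overnight, given luciferin plus IBMX (each 0.5 mM as added) for 1 h at 37 °C, then compound for 1 h at 37 °C. Luminescence was read after 15 min at room temperature.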
RGS4 inh = human RGS4 inhibition | Potency, µM (top dose mostly 114 µM), inactives show at the top dose activity change, negative = inhibition, actives largely listed as inhibitors | Transcreener GDP fluorescence polarization, RGS4-accelerated GTP hydrolysis | 390,000 compounds, 0.039% hits | AID 504845; also: potency is read from the fitted curve at half-maximal effect; % is scaled to controls: 0 for no effect and ±100 for the full control effect; nearly all actives have a fitted effect of over 75% in size
Target sequence (P49798 whole entry, looked up): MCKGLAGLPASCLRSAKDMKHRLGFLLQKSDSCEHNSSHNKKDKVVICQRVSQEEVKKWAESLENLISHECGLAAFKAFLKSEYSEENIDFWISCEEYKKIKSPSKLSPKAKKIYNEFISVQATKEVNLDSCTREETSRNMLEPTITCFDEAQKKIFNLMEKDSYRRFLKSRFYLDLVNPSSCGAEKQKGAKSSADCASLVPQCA
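MLSMR compounds (23 nl, pin-transferred) preincubated 10 min at room temperature with a 500nM (2x) first reagent, then RGS4 at 900nM (2x) plus Transcreener GDP mix added; fluorescence polarization (620/688 nm) read before and after 90 min at 30 °C.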
D3 antag = blocks the human D3 dopamine receptor. AID 652054. 360,000 compounds, 2.5% hits. P35462. D3R cells, DiscoveRx beta-arrestin luminescence, antagonist mode; active compounds read low. max response, negative = inhibition, %; in the data active = max response below about -50%; inconclusive = no clear call, values can overlap the other calls; also: % is scaled to controls: 0 for no effect and ±100 for the full control effect
Target sequence (P35462 whole entry, looked up): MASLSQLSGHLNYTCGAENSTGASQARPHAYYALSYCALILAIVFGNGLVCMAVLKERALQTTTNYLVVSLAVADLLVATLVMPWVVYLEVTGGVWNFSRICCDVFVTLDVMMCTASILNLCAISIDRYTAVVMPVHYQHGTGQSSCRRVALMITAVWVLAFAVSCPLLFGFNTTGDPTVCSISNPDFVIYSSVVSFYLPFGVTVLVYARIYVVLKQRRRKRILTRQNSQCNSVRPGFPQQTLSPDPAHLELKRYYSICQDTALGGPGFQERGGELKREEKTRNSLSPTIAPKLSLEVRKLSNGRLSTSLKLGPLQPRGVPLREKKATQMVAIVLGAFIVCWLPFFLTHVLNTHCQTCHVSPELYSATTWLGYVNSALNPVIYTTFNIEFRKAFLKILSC
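Cells expressing the human receptor were seeded at 1500 cells/well, incubated overnight at 37 degrees C in 5% CO2, then exposed to library compounds with dopamine controls for 90 minutes at 37 degrees C before luminescent detection.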
BRCA1 expr act = increases BRCA1 expression | Potency, µM (highest dose often 46.1 µM), for the others: at the top dose activation, actives largely listed as activators | MCF7-BRCA1-FFLuc reporter, luminescence, 48 h; response scale: scaled: vehicle 0%, 10 µM genistein 100% | 380,000 compounds, 1.1% hits; also: potency is read from the fitted curve at half-maximal effect; nearly all actives have a fitted effect of over 80% in size
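Quantitative HTS in MCF7 cells stably reporting BRCA1 expression via firefly luciferase. Compound treatment lasts 48 h at 37 °C in phenol-red free MEM. Activation is expressed relative to genistein at 10 microM and DMSO.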
D3 ag = agonists of human D3 dopamine receptor | D3R DiscoveRx beta-arrestin cells, luminescence, 90 min | max activation, % | 410,000 compounds, 0.58% hits; in the data active = max activation above about 30%; also: 0% is about no effect
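Agonist-mode cell screen: cells plated at 1500/well and incubated overnight at 37 °C, then exposed to library compounds for 90 min at 37 °C. Detection reagent was added for 30–60 min at room temperature, and luminescence was read.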
B2AR arrestin = beta2AR (human) beta-arrestin recruitment activity | beta-arrestin recruitment to beta2AR, cell-based reporter | 330,000 compounds, 0.02% hits | Potency, µM (titrated, usually from 46.1 µM), for the others: top-dose activation, actives largely listed as activators;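 also: potency is read from the fitted curve at half-maximal effect; 0% = DMSO controls and full agonism = EC100 isoproterenol or metaproterenol; nearly all actives have a fitted effect of over 65% in size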
Starred values were filed as active, the others as inactive; i = inactive; ? = inconclusive; nt = no result shown; ! = not confirmed by another sample; [ ] = remark or other dose. Unless noted, calls follow the shape of the dose curve; as a rule, active = well fitted curve in the direction sought with a large enough effect; inconclusive = small, poorly fitted or top-dose-only effect, or another doubt; inactive = no such curve, though single readings can be large; an effect the other way counts as inactive or inconclusive.

SMILES	PTHR1 agonist	RGS4 inh	D3 antag	BRCA1 expr act	D3 ag	B2AR arrestin
CC(=O)N[C@@H](Cc1ccc(O)cc1)C(=O)N[C@H](C(=O)N[C@@H](C)C(=O)N[C@H](C#N)CC(=O)O)C(C)C	nt	nt	nt	nt	nt	0%
Oc1ccc(CN2CCCCC2)nc1-c1ccccc1	i	-12%	-52*	6%	13	-1%
S=C(Nc1ccccc1Cl)NC1CCN(Cc2ccccc2)CC1	i	2%	-84*	-15%	-7	0%
Cc1ccc(C2(O)CCN(CCCC(=O)c3ccc(F)cc3)CC2)cc1	nt	nt	nt	nt	-27	nt
CCc1nnc(NS(=O)(=O)c2ccc(Nc3ccc([N+](=O)[O-])c4nonc34)cc2)s1	?	-41%	-63*	-1%	-11	-1%
Cc1ccc2c(c1)c1c(n2CC(O)CN2CCCCCC2)CCCC1 (stereo not given)	-14%	2%	-68*	-38%	-2	0%
CN1CCc2c(c3ccccc3n2Cc2ccccc2)C1	-44%	-6%	-91*!	-2%	-94	0%
COc1ccc(C)cc1NC(=O)CCN1CCN(c2ccccc2F)CC1	-24%	20%	?	-6%	34*	-3%
C=CCN(CC=C)C(=S)NC(=O)c1ccc(-c2ccccc2)cc1	-36%	-38%	-15	-45%	1	0%
CCCCNC(=O)CCCCn1c(=S)[nH]c2c([nH]c3ccc(OC)cc32)c1=O	i	-64%[56.9 µM]	4	-1%	1	0%
O=C(NCCc1ccc(F)cc1)Nc1ccc2c(c1)OCO2	i	-15%[11.4 µM]	-2	13µM*	-4	0%
COc1cc(Cl)ccc1OCc1cc(C(=O)N(C)C2CCOC2)no1 (stereo not given)	i	-7%[56.9 µM]	1	13µM*	6	0%
O=C(c1ccccc1)c1ccc(OCCCCN2CCCCC2)cc1	i	-48%	-87*	-1%	-4	0%
CN(C)CC(CCC(CN(C)C)C(=O)c1ccccc1)C(=O)c1ccccc1 (stereo not given)	-50%	-49%	-80*	-92%	-43	1%
CCOc1ccc(Nc2oc(-c3ccc(Cl)cc3)nc2C#N)cc1	i	16%	7	10%	0	-1%
O=C(c1cccs1)N1CCC(N2CCN(c3ccccc3)CC2)CC1	i	-31%	?	4%	47*	0%
O=C(/C=C/c1c(Cl)cccc1Cl)n1cccn1	i	-35%[56.9 µM]	-74*	16%	-8	0%
CCN(C(=O)COC(=O)c1cc2c(s1)CCCC2)c1c(N)n(Cc2ccccc2)c(=O)[nH]c1=O	-7%	-35%	9	-3%	-1	-1%
CN(C)c1ccc(C(=C2c3ccccc3-c3ccccc32)c2ccc(N(C)C)cc2)cc1	nt	nt	nt	18%	nt	nt
C=CCn1c(SCC(=O)N2CCOCC2)nc2ccccc2c1=O	i	13%[11.4 µM]	8	0%	-15	0%
CC(C)CN1CCC(=O)N([C@H](CSc2ccc(Br)cc2)Cc2ccccc2)CC1	26%	2%	-67*	-5%	-59	0%
Cc1ccc(CNc2nc3ccc(Cl)cc3n3cnnc23)cc1	-16%	-7%	nt	nt	7	nt
Fc1ccc(OCc2nnc(-c3ccccc3Br)o2)c(Cl)c1	-12%	-12%	19	?	10	0%
O=C(CCCOc1ccc(Br)cc1)NCCc1ccc(OC(F)F)cc1	-22%	26%	1	3%	-2	0%
Oc1c(Br)cc(Cl)cc1C=Nc1ccc(N2CCOCC2)cc1	-23%	?	2	-34%	1	0%
SMILES	PTHR1 agonist	RGS4 inh	D3 antag	BRCA1 expr act	D3 ag	B2AR arrestin
Cc1cc(N(CCO)CCO)ccc1N=Nc1cc(F)ccc1F	-13%	2%	-74*	14%	-8	0%
COC(=O)[C@H](C)N(Cc1ccc(Cl)c(Cl)c1)S(=O)(=O)CCN1CCN(c2ccccc2)CC1	i	-8%	-71*	9%	-32	0%
COc1ccc(Cl)cc1N(C)C(=O)C(=O)Nc1ccc2nc3n(c(=O)c2c1)CCCCC3	i	-8%	nt	nt	8	nt
Cc1sc2ncnc(OCC(=O)NCc3cccs3)c2c1C	-24%	26%	-83*	-9%	7	0%
COc1ccc(CCC(C)NCC2CCCCC2)cc1 (stereo not given)	8%	-7%	-70*	-5%	-11	?
Cc1ccc(C(=O)N2CCCCCC2)cc1S(=O)(=O)Nc1ccccc1	i	29%	-4	-4%	2	0%
CCCC(=O)N(CCN1CCOCC1)c1nc2cc(C)c(C)cc2s1	-4%	-2%	-2	4µM*	-3	0%
c1ccc(CSc2ccc(-c3cccs3)nn2)nc1	-13%	-8%	?	7.9µM*	0	0%
Oc1c(C(Nc2ccccn2)c2cccnc2)cc(Cl)c2cccnc12 (stereo not given)	i	-32%	-121*	-83%	-5	2%
O=C(c1ccc(Cl)cc1)N1CCN(CCOc2ccccc2)CC1	-17%	17%	-5	-13%	84*	0%
COc1ccccc1N1CCN(CC(O)COc2ccc3c(c2)CCC3)CC1 (stereo not given)	-77%[57.5 µM]	4%	-67*	-34%	-5	0%
CC(=O)O[C@]1(C(C)=O)CC[C@H]2[C@@H]3C=C(Cl)C4=CC(=O)[C@@H]5C[C@@H]5[C@]4(C)[C@H]3CC[C@@]21C	-31%	-15%[56.9 µM]	-85*!	-22%	14	0%
Cc1nc2ccccc2c(=O)n1NC(=O)CCC(=O)O	i	3%	-1	-13%	7	0%
Cc1nnc(NC(=O)c2ccc3c(c2)OCO3)s1	-2%	7%	-15	5.6µM*	-9	0%
Cc1ccccc1C(=O)NC(=S)Nc1ccc(S(=O)(=O)N2CCN(C)CC2)cc1	i	-39%	-12	-19%	-3	2%
CN1CCc2cc(O)c(O)cc2C(c2ccccc2)C1 (stereo not given)	-33%	-2%[56.9 µM]	1	-6%	108*	0%
CCCCc1ccc(NC(=O)CSC2=NN3CCCC(=O)N=C3S2)cc1	-26%	-10%	-5	-28%	0	0%
CCCCCn1c(=O)[nH]c2cc(C(=O)NCCN3CCC(C)CC3)ccc2c1=O	21%	-20%	6	-1%	-28	0%
Cc1ccc(NC(=S)NC2CCN(Cc3ccccc3)CC2)cc1C	-4%	0%	-52*	-24%	0	0%
CCN(CC)c1sc(S(=O)(=O)c2ccccc2)nc1S(=O)(=O)c1ccc(C)cc1	i	-4%	nt	nt	1	nt
